Results taken from ChEMBL document CHEMBL4513146, “CO-ADD screening of Karazin Kharkiv National University (Ukraine) compounds”.
Entries with a potency or affinity are not part of this list.

The compounds below were run on Cryptococcus neoformans. Conditions: Concentration 32 ug.mL-1; ASSAY_TEST Inhibition of Fungal Growth; detection method Resazurin; Absorption (OD600-OD570); plate type 384well; NBS; CORNING #3640.
Cc1cccc(NC(=O)CSc2nnc3c4cc(-c5ccc(F)cc5)nn4ccn23)c1C gave an Inhibition of -21.34%.
Work on O=C(CSc1nnc2c(=O)n(-c3ccc(F)cc3)ccn12)c1ccccc1Cl yielded an Inhibition of -13.46%.
In the case of CC(C)CCn1c(=O)c2ccccc2n2c(=O)n(CC#N)nc12, the Inhibition is reported as -29.58%.
Cc1ccc(NC(=O)Cn2nc3c(N4CCOCC4)nccn3c2=O)cc1F showed an Inhibition of -4.33%.
CC(=O)c1ccc(NC(=O)Cn2nc3c4cc(-c5ccc(Cl)cc5)nn4ccn3c2=O)cc1 showed an Inhibition of -18.84%.
Cc1cccc(Oc2nccn3c(=O)n(CC(=O)N4CCN(c5ccc(F)cc5)CC4)nc23)c1C gave an Inhibition of -7.63%.
Work on O=c1n(Cc2ccccc2F)nc2ccc(S(=O)(=O)N3CCCCCC3)cn12 yielded an Inhibition of -9.24%.
O=C(Cn1nc2c(N3CCOCC3)nccn2c1=O)Nc1cc(C(F)(F)F)ccc1Cl showed an Inhibition of -4.39%.
Compound CN(C)C(=O)CSc1nnc2c(=O)n(-c3ccc(F)cc3)ccn12 has an Inhibition of -5.4%.
Work on CCCc1nnc2c(=O)n(CC(=O)Nc3ccc(C(C)=O)cc3)c3ccccc3n12 yielded an Inhibition of -9.17%.
Work on CCCn1c(=O)c2sccc2n2c(=O)n(CC(=O)c3cc(C)ccc3C)nc12 yielded an Inhibition of -24.9%.
In the case of Cc1cc(C)cc(N(Cc2c(F)cccc2Cl)S(=O)(=O)c2cccn3cnnc23)c1, the Inhibition is reported as -5.6%.
Cc1nnc2c(S(=O)(=O)N(Cc3ccc(F)cc3)c3ccc(Cl)cc3)cccn12 gave an Inhibition of -7.17%.
Compound CCc1cccc(NC(=O)CSc2nnc3c(=O)n(-c4ccccc4)ccn23)c1 has an Inhibition of -15.51%.
COc1ccccc1-n1ccn2c(SCc3ccccc3C)nnc2c1=O gave an Inhibition of -12.54%.
With CCOc1ccc(-n2ccn3c(SCC(=O)c4cccc(OC)c4)nnc3c2=O)cc1 the Inhibition was -9.06%.
CCc1ccc(NC(=O)Cn2nc3n(Cc4cccs4)c(=O)c4sccc4n3c2=O)cc1 was tested, and the Inhibition was -2.93%.
COc1cccc(CNC(=O)CSc2nnc3c(=O)n(-c4ccccc4)ccn23)c1OC gave an Inhibition of -16.17%.
O=C(Cn1nc2c3cc(-c4ccc(F)cc4)nn3ccn2c1=O)Nc1ccc2c(c1)OCCO2 showed an Inhibition of -25.22%.
Cc1ccc(NC(=O)Cn2c(=O)c3nnc(C)n3c3ccccc32)cc1F was tested, and the Inhibition was -16.64%.
COc1cc(NC(=O)CSc2nnc3c(=O)n(-c4ccccc4)ccn23)cc(OC)c1 gave an Inhibition of -23.26%.
Work on COc1cccc(-n2ccn3c(SCc4cccc(F)c4)nnc3c2=O)c1 yielded an Inhibition of -9.96%.
Compound CCC(Sc1nnc2c(=O)n(-c3ccccc3)ccn12)C(=O)Nc1cc(F)ccc1F (centres undefined) has an Inhibition of -17.31%.
Work on O=C(CCc1nnc2c3cc(-c4ccc(Cl)cc4)nn3ccn12)N1CCN(c2ccccn2)CC1 yielded an Inhibition of -16.65%.
Compound COC(=O)c1ccc(NC(=O)CSc2nnc3c4cc(-c5ccc(OC)cc5)nn4ccn23)cc1 has an Inhibition of -25.69%.
Work on CC(C)c1nnc2c(=O)n(CC(=O)Nc3cccc(Br)c3)c3ccccc3n12 yielded an Inhibition of -13.28%.
COc1cc(OC)c(NC(=O)Cn2nc3ccc(-c4ccc(C)c(C)c4)nn3c2=O)cc1Cl gave an Inhibition of -20.51%.
COc1cccc(-n2ccn3c(SCc4c(F)cccc4Cl)nnc3c2=O)c1 gave an Inhibition of -10.15%.
With Cc1ccc(-c2ccc3nn(Cc4cccc(F)c4)c(=O)n3n2)cc1C the Inhibition was -8.66%.
CC(=O)c1cccc(NC(=O)CSc2nc3ccccc3n3c(C)nnc23)c1 gave an Inhibition of -6.11%.
Cc1cc(C)cc(NC(=O)Cn2nc3c4cc(-c5ccc(Cl)cc5)nn4ccn3c2=O)c1 was tested, and the Inhibition was -7.11%.
CCc1ccc(NC(=O)Cn2c(=O)c3nnc(C(C)C)n3c3ccccc32)cc1 gave an Inhibition of -22.84%.
Work on COc1ccccc1-n1ccn2c(SCC(=O)Nc3ccc(C)c(F)c3)nnc2c1=O yielded an Inhibition of -5.32%.
Work on Cc1ccc(NC(=O)Cn2nc3c(SCc4ccc(Cl)cc4)nccn3c2=O)cc1F yielded an Inhibition of -12.99%.
With O=C(Cn1nc2c(N3CCOCC3)nccn2c1=O)NCc1ccc(F)cc1 the Inhibition was -8.56%.
O=C(Cn1nc2n(Cc3ccccc3)c(=O)c3ccccc3n2c1=O)Nc1ccc2c(c1)OCO2 was tested, and the Inhibition was -11.06%.
CC(C)Cn1c(=O)c2sccc2n2c(=O)n(CC(=O)NC(C)C)nc12 gave an Inhibition of -7.6%.
Cc1nnc2c(S(=O)(=O)N(Cc3ccccc3F)c3ccc(C(C)C)cc3)cccn12 showed an Inhibition of -4.75%.
Cc1ccccc1CSc1nnc2c(=O)n(-c3ccc(Br)cc3)ccn12 gave an Inhibition of -9.13%.
